Experimental data reported in PubChem BioAssay (NCI).
This is part of a sample that, as a whole, favours compounds with a hit. Of some 83,000 tested, about 20% had one in any assay.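 For each line, cells grew in 96-well plates with the test compound present at a single concentration for 48 hours.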 Unmarked numbers belong to inactive results. Activity calls are given as the source filed them. The calls were made as follows: active = growth percent below 10; inactive = the rest.

Experiments:
Assay in all cases: NCI-60 one-dose screen, 48 h (100 = growth as untreated, 0 = no growth, -100 = all killed)
HCT-15 colon = conditions: 10 µM unless noted
SNB-75 CNS = conditions: 10 µM
SNB-19 CNS = conditions: 10 µM unless noted
U251 CNS = conditions: 10 µM unless noted
PC-3 prostate = conditions: 10 µM unless noted
SK-MEL-5 melanoma = conditions: 10 µM unless noted
UACC-62 melanoma = conditions: 10 µM unless noted
LOX IMVI melanoma = conditions: 10 µM unless noted
SK-MEL-28 melanoma = conditions: 10 µM unless noted
SK-MEL-2 melanoma = conditions: 10 µM unless noted
EKVX NSCLC = conditions: 10 µM unless noted
SN12C renal = conditions: 10 µM unless noted
UO-31 renal = conditions: 10 µM unless noted
TK-10 renal = conditions: 10 µM unless noted
ACHN renal = conditions: 10 µM unless noted
A498 renal = conditions: 10 µM unless noted
CCRF-CEM leukemia = conditions: 10 µM unless noted
MOLT-4 leukemia = conditions: 10 µM unless noted
CAKI-1 renal = conditions: 10 µM unless noted

| Compound | growth (HCT-15 colon) | growth (SNB-75 CNS) [%] | growth (SNB-19 CNS) [%] | growth (U251 CNS) | growth (PC-3 prostate) | growth (SK-MEL-5 melanoma) | growth (UACC-62 melanoma) | growth (LOX IMVI melanoma) | growth (SK-MEL-28 melanoma) [%] | growth (SK-MEL-2 melanoma) | growth (EKVX NSCLC) [%] | growth (SN12C renal) | growth (UO-31 renal) | growth (TK-10 renal) | growth (ACHN renal) | growth (A498 renal) | growth (CCRF-CEM leukemia) | growth (MOLT-4 leukemia) | growth (CAKI-1 renal) |
| --- | --- | --- | --- | --- | --- | --- | --- | --- | --- | --- | --- | --- | --- | --- | --- | --- | --- | --- | --- |
| COc1ccc2c(c1)cn1c3ccc(OC)cc3[nH]c(=O)c21 | -84.4% (active) | 59.1 | 12.3 | -90.3% (active) | -72.7% (active) | 4.14% (active) | 29.9% | -79.5% (active) | 61 | -50.3% (active) | 48.5 | -11.8% (active) | -74.8% (active) | -89.6% (active) | -98.3% (active) | 41.2% | -64.8% (active) | -41.6% (active) | – |
| CN(C)c1nc2c(N)ncnc2n1C1OC(CO)C(O)C1O (configuration not stated) | 104% | 111 | 107 | 110% | 94.2% | 108% | 99.1% | 104% | 122 | 99.4% | 112 | 104% | 79.5% | 107% | 99.4% | 114% | 105% | 111% | 99.3% |
| COc1cc(C2C3=C(COC3=O)Nc3cc4c(cc32)CCC4)cc2c1OCO2 (configuration not stated) | 14.8% | 46.3 | 42.9 | 27.5% | 20.4% | -42.4% (active) | 43.7% | 13.9% | 59.1 | 54.4% | 45.4 | 30.9% | 53.5% | 67.4% | – | 25.6% | 10.3% | 19.6% | 37.2% |
| NC(N)=Nc1nc2ccccc2o1 | 105% | 111 | 99.7 | 101% | 57.6% | 93.8% | 104% | 95.5% | 95.5 | 133% | 109 | 110% | 99.9% | 129% | 96.6% | 89.5% | 80.1% | 95.4% | – |
| CCCCCCCCCCCC(=O)NCCC[N+](C)(C)CC(=O)[O-] | 100% | 93.4 | 88.3 | 72.2% | 31.8% | 95.6% | 78% | 79.8% | 99 | 96.3% | 103 | 103% | 97.6% | 76.6% | 109% | 91% | 89.5% | 78.6% | 95.8% |
| COC(=O)c1cc2cc(-c3ccc(OC)cc3)cnc2[nH]1 | 11% | 62.5 | 42.4 | 12.6% | 7.32% (active) | 30.9% | 23.8% | 25.2% | 56.1 | 8.37% (active) | 47 | 51.9% | 34.9% | 38.9% | 44% | 28.1% | 22.3% | 22.8% | -2.35% (active) |
| O=C(O)Cc1cccc(=O)c(O)c1C(=O)O | 106% | 107 | 105 | 109% | 95.7% | 108% | 100% | 101% | 110 | 97.5% | 110 | 101% | 84.2% | 108% | 101% | 114% | 98.3% | 106% | 96.1% |
| O=C1C(Cl)=C(Nc2ccccn2)C(=O)c2ccccc21 | 43.5% | 62.1 | 93.2 | 42.2% | 63.6% | -84.2% (active) | 1.2% (active) | 14.5% | 34.8 | 88.2% | 98.1 | 5.54% (active) | 12.6% | – | 17% | 100% | 56.4% | 62.8% | 53.1% |
| CC(C)(C)OC(=O)NCCc1ccc(N=C=S)cc1 | 55.9% | 42.4 | 84.7 | 75.4% | 66.3% | 86.1% | 54.8% | 56% | 69 | 53.8% | 89.7 | 90.6% | 62.7% | – | 80.3% | 70.2% | 30.2% | 69% | – |
| N#C/C(=C1C=C/C(=N/O)C(Cl)=C/1)c1ccc(Cl)cc1 | 83% | 89 | 93.6 | 46.4% | 22.2% | 93.5% | 58.3% | 7.65% (active) | 101 | 95.1% | 93.6 | 66.6% | 44.9% | 51.2% | 67.3% | 88.1% | – | 65.9% | 34% |
| Cn1ncc2c(Sc3ccc(Cl)cc3)ncnc21 | 97% | 86.7 | 81.6 | 81.9% | 78.1% | 90.1% | 87.9% | 78.3% | 102 | -13.3% (active) | 90.2 | 90.1% | 71% | 82.7% | 95.1% | 86.3% | 95.3% | 95.8% | – |
| CCCCCCCCCCCCCCCCNC(=O)OC(C)C | 55.9% | 64 | 95.5 | 14.1% | -16.9% (active) | 91% | 81.7% | -2.25% (active) | 95.9 | 58.7% | 22.8 | 64.3% | – | -3.04% (active) | – | 75.1% | 7.75% (active) | 7.03% (active) | 28.5% |
| COc1cc(Cn2cc3c(c2)-c2oncc2CC3)cc(OC)c1OC | 16.3% | 45.5 | 34.9 | 17.2% | 38.4% | -36% (active) | 41.9% | 9.46% (active) | 59.9 | 23.7% | 40.6 | 30.2% | 27.5% | 53.3% | – | -1.56% (active) | 17.3% | 17.6% | 20.8% |
| COc1cc2c(cc1O)CCN1C[C@@H](CC(C)C)[C@@H](O)C[C@@H]21 | 106% | 107 | 102 | 92.1% | 86.3% | 107% | 93.1% | 97.8% | 106 | 98.1% | 95.3 | 94.3% | 88.4% | 97% | 103% | 107% | 107% | 95.4% | 91.4% |
| CO[C@H]1NC(=O)N(S(=O)(=O)c2ccc(Cl)cc2)[C@@H]1OC | 102% | 93.6 | 103 | 101% | 97.3% | 108% | 100% | 105% | 106 | 113% | 101 | 102% | 88% | 103% | 105% | 112% | – | 102% | 92.5% |
| CCC(C)/C(=C\C#N)NCCCN/C(=C/C#N)C(C)CC (configuration not stated) | 97% | 92.1 | 109 | 104% | 89.4% | 108% | 104% | 93.7% | 111 | – | 101 | 99.7% | 82.4% | 119% | 97.1% | 124% | 97.4% | 99.4% | 96.5% |
| CCN(CC)CCOc1ccc(Cl)c(C)c1 | 104% | 93.4 | 101 | 107% | 101% | – | 104% | 101% | – | – | 111 | 108% | 86.5% | 116% | 104% | 103% | 98.4% | 99.8% | 102% |
